Bioassay records from PubChem.
KCNQ2 pot: enhances the rat KCNQ2 potassium channel; 310,000 compounds, 0.54% hits; AID 2239; B-score at 10 µM; O88943; CHO-K1 KCNQ2, FluxOR thallium flux fluorescence; active compounds read high;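 active means fluorescence ratio B-score at least 3 SD of library B-scores, with initial fluorescence B-score within 3 of them, cut at about 5.3 in these data; same plate scores as AID 2156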;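 further: B-score of peak minus minimum over baseline fluorescence ratio after K+ and Tl+ stimulus; positive B-score means potentiation of KCNQ2 with more thallium influx and brighter signal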
KCNQ2 block: KCNQ2 (rat) channel inhibition. O88943. CHO-K1 KCNQ2, FluxOR thallium flux, 20 min; active compounds read low. B-score at 10 µM. 310,000 compounds, 1.1% hits;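 active means fluorescence ratio B-score at most minus 3 library SDs, with starting brightness B-score within 2 library SDs, cut at about -5.5 in these data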
Kir21 conf inh: confirmation of mouse Kir2.1 potassium channel inhibitors. AID 2032. Tl flux remaining, % of negative control (active compounds read low), % at 10 µM. shares compounds with KCNQ2 pot. 2,300 compounds, 41% hits. Kir2.1-expressing cells, FluxOR thallium flux fluorescence; active compounds read low;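 active means Primary-screen hit whose thallium flux fell at least 3 control SD below untreated wells in both duplicates, with normal baseline fluorescence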;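 further: 0% = blank wells without stimulus and 100% = stimulated no-compound controls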
HEK293 Tl flux: parental HEK293 activity in Kir2.1 inhibitor counter-screen; 2,300 compounds, 19% hits; shares compounds with KCNQ2 pot; AID 2105; parental HEK293 cells, FluxOR thallium flux fluorescence; 0% = unstimulated blank wells; FluxOR signal as % of negative control (100 = no effect), % at 10 µM;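 active means dye signal at least 3 control SD above or below untreated wells in both duplicates, raw fluorescence within 3, either direction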;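 further: percent is based on the flux ratio of peak minus minimum fluorescence over baseline F0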
CHO-K1 ctr: counter-screen for KCNQ2 potentiators: effect in parental CHO-K1 cells | AID 2282 | shares compounds with KCNQ2 pot | FluxOR thallium flux fluorescence; zero = vehicle mean+3SD, 100% = vehicle-minus-blank window | 1,200 compounds, 43% hits | activity increase over 3SD of controls, % at 10 µM;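 active means signal rise of at least 3 SD above the untreated control mean, in both duplicate wells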;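 further: counter screen of KCNQ2 potentiator hits so any rise reflects channel-independent effects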
KCNQ1 pot spec: tests whether KCNQ2 potentiators also act on human KCNQ1; activation over 3SD threshold, % at 10 µM; shares compounds with KCNQ2 pot; AID 2283; 1,200 compounds, 28% hits; CHO KCNQ1 stable, FluxOR thallium flux fluorescence; beyond 3SD, as % of vehicle-control signal;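 active means fluorescence ratio rise of at least 3 SD of vehicle wells above their mean, in both replicate wells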;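 further: 0% = vehicle mean plus 3 SD and 100% = vehicle minus unstimulated blank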
KCNQ2 pot confirm: rat KCNQ2 channel potentiator confirmation; 1,200 compounds, 68% hits; CHO-KCNQ2 cells, FluxOR thallium flux fluorescence; shares compounds with KCNQ2 pot; potentiation, less the hit threshold, % at 10 µM;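 active means fluorescence ratio rising 3 SD or more over the vehicle control mean in both replicates, plus primary screen hit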;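 further: peak minus minimum thallium fluorescence divided by baseline after K/Tl stimulus; 0% = vehicle mean plus 3 SD and 100% = vehicle minus unstimulated blank difference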
Kir21 spec: mouse Kir2.1 off-target activity of KCNQ2 potentiators; HEK293 Kir2.1, FluxOR thallium flux fluorescence; AID 2345; 1,200 compounds, 2% hits; activity over 3SD threshold, % at 10 µM; shares compounds with KCNQ2 pot;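 active means fluorescence ratio rise of at least 3 SD above the vehicle-control mean, seen in both replicates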;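 further: 0% = vehicle mean plus 3 SD and 100% = vehicle minus no-stimulus blank window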
KCNQ2 W236L pot: rat KCNQ2 W236L mutant potentiation by KCNQ2 potentiators. shares compounds with KCNQ2 pot. current increase over 3SD of negative controls (%), active compounds read high, % at 25 µM. 940 compounds, 10% hits. CHO KCNQ2-W236L, automated patch clamp current. AID 2558;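 active means current increase at least 3 SD of the untreated controls above them in both duplicate recordings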
An asterisk follows results filed as active; i = inactive; / = no result shown. Only some compounds are listed: those with a hit (about 1.6% of all), similar ones and a draw of the others.

SMILES | KCNQ2 pot | KCNQ2 block | Kir21 conf inh | HEK293 Tl flux | others
CCOc1cccc(CNCCc2c(C)[nH]c3ccc(OC(F)(F)F)cc23)c1O | / | i | 22%* | i
Nc1ccc(CCN2CCN(c3cccc(C(F)(F)F)c3)CC2)cc1 | 0.04 | i | / | /
COc1ccc(-c2[nH]ncc2CNC(C)Cc2cccc(C)n2)cc1F (stereo unspecified) | / | i | / | /
CCc1ccccc1NC(=O)CNC1CCCCC1 | / | i | / | /
CC/C(=C\C=C\[C@@H]1C=C[C@@H]2CCC[C@H]2[C@@H]1C(=O)c1ccc[nH]1)[C@@H]1O[C@@H]([C@@H](C)C(=O)O)CC[C@@H]1C | 28* | i | / | / | CHO-K1 ctr=-14;KCNQ1 pot spec=-19;KCNQ2 pot confirm=74*;Kir21 spec=-48;KCNQ2 W236L pot=i
Cc1ccsc1C(=O)C1CCCN(Cc2cnc(N3CCCC3)s2)C1 (stereo unspecified) | / | i | / | /
O=P1(Oc2ccccc2)C[C@@H](O)[C@@H](O)[C@H](COCc2ccccc2)O1 (stereo partly specified) | 0.68 | i | / | /
O=C1C2CCN(CC2)C12CC2c1ccc(C(F)(F)F)cc1 (stereo unspecified) | / | i | / | /
N#CC(C#N)=NNc1ccc(-n2ccc(C(F)(F)F)n2)cc1 | 4.8 | i | 60%* | 73%*
CC(C)CN(C(=O)CN1CC=C(c2ccccc2)CC1)c1c(N)n(CC(C)C)c(=O)[nH]c1=O | / | i | / | /
C/C=C1\CN2[C@H]3C[C@@]45c6ccccc6N(C)[C@H]4[C@@H]2CC1C3[C@H]5O (stereo partly specified) | 0.23 | i | / | /
CCOC(=O)c1c(NC(=O)c2c(N)n(CCCOC)c3nc4ccccc4nc23)sc2c1CCCC2 | 1.3 | i | / | /
Clc1ccc(CNCCc2ccc3c(c2)OCO3)cc1 | / | i | 28%* | i
COc1cc(CN2CC3CC(C2)c2cccc(=O)n2C3)cc(OC)c1OC (stereo unspecified) | 0.5 | i | / | /
Clc1ccc(C[n+]2c(-c3ccccc3)cc(-c3ccccc3)cc2-c2ccccc2)cc1 | -7.2 | -7.2* | 17%* | i
